According to ChEMBL document CHEMBL1961873, “Compounds: GSK PKIS; Assays: Nanosyn kinase panel” (2012):

Assays:
[1] = target: Serine/threonine-protein kinase MRCK alpha (Homo sapiens) (UniProt Q5VT25); conditions: at 0.1 µM
[2] = target: Serine/threonine-protein kinase MRCK alpha (Homo sapiens) (UniProt Q5VT25); conditions: at 1 µM
[3] = target: Serine/threonine-protein kinase MRCK beta (Homo sapiens) (UniProt Q9Y5S2); conditions: at 0.1 µM
[4] = target: Serine/threonine-protein kinase MRCK beta (Homo sapiens) (UniProt Q9Y5S2); conditions: at 1 µM
[5] = target: Ribosomal protein S6 kinase alpha-5 (Homo sapiens) (UniProt O75582); conditions: at 0.1 µM
Sequence of Ribosomal protein S6 kinase alpha-5 (Homo sapiens) (O75582 whole entry, looked up): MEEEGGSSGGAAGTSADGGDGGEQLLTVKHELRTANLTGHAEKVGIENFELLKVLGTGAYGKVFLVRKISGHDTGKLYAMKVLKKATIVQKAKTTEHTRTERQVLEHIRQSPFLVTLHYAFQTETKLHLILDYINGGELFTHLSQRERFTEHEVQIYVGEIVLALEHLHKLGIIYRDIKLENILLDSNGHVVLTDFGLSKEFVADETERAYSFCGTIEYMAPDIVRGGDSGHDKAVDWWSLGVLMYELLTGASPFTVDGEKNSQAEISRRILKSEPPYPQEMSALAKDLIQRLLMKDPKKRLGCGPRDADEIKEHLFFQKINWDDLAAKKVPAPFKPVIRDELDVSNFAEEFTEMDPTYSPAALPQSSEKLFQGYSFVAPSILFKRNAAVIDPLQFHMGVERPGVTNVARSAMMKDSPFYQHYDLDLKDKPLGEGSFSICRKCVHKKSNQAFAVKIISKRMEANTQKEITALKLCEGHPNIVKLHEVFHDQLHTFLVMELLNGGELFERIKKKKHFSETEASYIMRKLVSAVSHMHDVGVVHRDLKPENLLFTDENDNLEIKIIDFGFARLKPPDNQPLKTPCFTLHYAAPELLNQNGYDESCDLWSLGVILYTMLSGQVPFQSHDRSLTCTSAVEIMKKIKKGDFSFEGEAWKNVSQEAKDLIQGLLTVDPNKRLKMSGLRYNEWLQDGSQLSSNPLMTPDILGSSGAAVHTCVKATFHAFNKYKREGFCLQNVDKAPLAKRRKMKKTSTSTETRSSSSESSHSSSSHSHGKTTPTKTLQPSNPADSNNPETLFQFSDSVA

[6] = target: Ribosomal protein S6 kinase alpha-5 (Homo sapiens) (UniProt O75582); conditions: at 1 µM
[7] = target: Ribosomal protein S6 kinase alpha-4 (Homo sapiens) (UniProt O75676); conditions: at 0.1 µM
Sequence of Ribosomal protein S6 kinase alpha-4 (Homo sapiens) (O75676 whole entry, looked up): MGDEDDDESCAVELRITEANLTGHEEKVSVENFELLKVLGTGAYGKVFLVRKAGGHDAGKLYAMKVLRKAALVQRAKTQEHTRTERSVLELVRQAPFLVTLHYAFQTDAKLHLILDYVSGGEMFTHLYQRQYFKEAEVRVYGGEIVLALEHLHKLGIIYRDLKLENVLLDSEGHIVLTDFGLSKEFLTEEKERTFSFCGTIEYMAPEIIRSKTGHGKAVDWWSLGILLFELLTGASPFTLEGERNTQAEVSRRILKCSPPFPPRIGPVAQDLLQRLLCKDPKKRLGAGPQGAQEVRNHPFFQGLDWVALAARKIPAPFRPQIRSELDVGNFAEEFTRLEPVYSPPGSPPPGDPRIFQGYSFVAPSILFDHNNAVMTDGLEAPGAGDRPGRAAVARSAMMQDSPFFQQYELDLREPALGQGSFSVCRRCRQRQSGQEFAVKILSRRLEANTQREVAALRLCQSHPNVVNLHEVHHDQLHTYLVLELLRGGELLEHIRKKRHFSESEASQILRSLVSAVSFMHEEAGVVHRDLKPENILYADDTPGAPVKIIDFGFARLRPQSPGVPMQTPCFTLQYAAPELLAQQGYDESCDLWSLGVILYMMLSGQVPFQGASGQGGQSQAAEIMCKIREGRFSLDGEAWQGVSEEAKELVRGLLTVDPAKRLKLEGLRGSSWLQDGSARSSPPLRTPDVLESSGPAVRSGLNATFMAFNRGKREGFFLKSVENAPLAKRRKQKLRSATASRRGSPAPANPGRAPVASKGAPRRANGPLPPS

[8] = target: Ribosomal protein S6 kinase alpha-4 (Homo sapiens) (UniProt O75676); conditions: at 1 µM
[9] = target: Ribosomal protein S6 kinase beta-1 (Homo sapiens) (UniProt P23443); conditions: at 0.1 µM
[10] = target: Ribosomal protein S6 kinase beta-1 (Homo sapiens) (UniProt P23443); conditions: at 1 µM

Sequence of Serine/threonine-protein kinase MRCK beta (Homo sapiens) (Q9Y5S2 whole entry): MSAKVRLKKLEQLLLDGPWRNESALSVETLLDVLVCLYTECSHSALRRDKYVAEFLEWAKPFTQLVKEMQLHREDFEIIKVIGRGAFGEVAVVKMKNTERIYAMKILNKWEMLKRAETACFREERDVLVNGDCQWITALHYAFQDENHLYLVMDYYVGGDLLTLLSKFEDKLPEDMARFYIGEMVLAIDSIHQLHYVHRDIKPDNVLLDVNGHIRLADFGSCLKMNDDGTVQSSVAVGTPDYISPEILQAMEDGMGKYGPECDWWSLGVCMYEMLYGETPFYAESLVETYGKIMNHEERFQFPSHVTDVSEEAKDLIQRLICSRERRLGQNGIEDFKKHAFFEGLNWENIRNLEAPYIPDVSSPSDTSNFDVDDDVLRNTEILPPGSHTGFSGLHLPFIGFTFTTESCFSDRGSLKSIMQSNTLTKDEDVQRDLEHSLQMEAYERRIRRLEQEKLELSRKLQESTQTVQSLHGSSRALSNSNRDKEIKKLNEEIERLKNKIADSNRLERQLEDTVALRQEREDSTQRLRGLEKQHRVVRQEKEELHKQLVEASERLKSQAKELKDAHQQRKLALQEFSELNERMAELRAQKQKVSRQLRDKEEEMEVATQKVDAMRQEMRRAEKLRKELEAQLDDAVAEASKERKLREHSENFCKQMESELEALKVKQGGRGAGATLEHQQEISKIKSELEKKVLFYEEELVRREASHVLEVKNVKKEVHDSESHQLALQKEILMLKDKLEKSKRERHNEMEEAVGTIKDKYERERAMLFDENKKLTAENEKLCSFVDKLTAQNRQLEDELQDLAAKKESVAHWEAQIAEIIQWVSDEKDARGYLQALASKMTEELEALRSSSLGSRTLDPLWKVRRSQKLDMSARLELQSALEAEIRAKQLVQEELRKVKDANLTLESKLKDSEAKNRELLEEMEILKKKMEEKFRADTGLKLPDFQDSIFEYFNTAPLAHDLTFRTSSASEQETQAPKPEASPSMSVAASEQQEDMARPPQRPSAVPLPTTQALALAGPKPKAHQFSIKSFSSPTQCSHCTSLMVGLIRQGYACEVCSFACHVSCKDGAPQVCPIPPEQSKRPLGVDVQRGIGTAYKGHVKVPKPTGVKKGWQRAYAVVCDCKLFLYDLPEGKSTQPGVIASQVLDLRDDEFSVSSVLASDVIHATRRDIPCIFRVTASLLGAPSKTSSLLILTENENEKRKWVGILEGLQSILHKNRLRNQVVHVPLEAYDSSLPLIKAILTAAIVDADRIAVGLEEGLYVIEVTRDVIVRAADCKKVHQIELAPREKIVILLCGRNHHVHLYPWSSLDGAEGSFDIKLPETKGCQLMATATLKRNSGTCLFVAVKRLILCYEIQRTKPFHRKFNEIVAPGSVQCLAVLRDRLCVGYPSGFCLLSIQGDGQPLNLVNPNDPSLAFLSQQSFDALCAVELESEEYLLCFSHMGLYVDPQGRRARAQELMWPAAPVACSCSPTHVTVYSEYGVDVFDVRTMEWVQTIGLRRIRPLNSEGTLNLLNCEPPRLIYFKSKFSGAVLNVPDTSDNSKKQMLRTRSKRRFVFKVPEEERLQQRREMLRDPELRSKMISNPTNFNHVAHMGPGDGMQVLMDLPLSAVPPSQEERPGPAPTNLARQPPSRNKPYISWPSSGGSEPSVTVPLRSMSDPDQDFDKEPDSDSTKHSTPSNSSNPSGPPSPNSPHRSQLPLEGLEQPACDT
Sequence of Serine/threonine-protein kinase MRCK alpha (Homo sapiens) (Q5VT25 whole entry): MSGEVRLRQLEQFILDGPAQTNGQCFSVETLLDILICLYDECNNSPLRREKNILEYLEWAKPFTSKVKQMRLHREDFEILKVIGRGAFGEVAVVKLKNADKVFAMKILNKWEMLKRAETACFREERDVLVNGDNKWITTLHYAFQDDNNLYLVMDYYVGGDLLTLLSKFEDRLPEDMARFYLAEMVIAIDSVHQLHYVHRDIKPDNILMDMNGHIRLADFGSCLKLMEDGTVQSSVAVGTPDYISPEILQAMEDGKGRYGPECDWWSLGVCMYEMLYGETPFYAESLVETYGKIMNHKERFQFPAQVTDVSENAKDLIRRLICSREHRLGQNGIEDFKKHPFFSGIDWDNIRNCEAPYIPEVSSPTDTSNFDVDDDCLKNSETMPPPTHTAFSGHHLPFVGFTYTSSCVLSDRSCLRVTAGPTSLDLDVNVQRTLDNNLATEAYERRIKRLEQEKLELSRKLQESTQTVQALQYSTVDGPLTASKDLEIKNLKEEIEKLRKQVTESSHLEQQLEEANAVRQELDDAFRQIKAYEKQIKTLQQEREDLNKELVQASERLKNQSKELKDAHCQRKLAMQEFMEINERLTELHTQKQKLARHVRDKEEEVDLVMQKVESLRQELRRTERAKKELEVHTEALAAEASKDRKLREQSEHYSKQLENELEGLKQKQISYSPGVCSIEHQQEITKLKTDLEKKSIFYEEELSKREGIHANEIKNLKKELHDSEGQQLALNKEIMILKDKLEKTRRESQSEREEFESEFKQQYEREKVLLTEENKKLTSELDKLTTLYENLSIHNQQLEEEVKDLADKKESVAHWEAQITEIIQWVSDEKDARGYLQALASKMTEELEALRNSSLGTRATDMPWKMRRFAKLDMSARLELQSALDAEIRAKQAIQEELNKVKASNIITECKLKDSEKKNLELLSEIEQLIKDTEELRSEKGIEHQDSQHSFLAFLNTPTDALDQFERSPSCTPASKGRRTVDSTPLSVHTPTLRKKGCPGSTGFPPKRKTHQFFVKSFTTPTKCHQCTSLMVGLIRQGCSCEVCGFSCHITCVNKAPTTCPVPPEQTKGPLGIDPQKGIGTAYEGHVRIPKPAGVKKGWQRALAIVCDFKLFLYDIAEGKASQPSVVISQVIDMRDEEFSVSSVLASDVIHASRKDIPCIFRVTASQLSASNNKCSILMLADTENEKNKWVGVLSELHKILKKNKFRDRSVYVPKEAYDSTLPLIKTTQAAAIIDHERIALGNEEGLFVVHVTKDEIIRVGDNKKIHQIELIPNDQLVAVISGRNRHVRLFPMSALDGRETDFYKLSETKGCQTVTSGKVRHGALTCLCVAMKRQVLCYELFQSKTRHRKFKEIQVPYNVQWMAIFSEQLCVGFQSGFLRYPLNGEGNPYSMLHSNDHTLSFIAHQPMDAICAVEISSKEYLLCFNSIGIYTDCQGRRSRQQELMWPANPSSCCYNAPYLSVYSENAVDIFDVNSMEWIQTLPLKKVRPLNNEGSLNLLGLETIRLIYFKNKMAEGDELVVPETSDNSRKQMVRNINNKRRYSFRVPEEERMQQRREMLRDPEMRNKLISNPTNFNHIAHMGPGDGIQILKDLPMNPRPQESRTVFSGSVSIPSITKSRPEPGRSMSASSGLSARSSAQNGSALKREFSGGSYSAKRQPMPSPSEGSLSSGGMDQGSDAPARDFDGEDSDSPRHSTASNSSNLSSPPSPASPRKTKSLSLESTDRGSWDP

Compound	inhibition [1] [%]	inhibition [2] [%]	inhibition [3] [%]	inhibition [4] [%]	inhibition [5] [%]	inhibition [6] [%]	inhibition [7] [%]	inhibition [8] [%]	inhibition [9] [%]	inhibition [10] [%]
CCn1c(-c2nonc2N)nc2c(C#CC(C)(C)O)ncc(OC[C@@H]3CCCN3)c21	-1.54	23.5	2.11	19.5	0.57	7.89	3.2	17.5	3.87	25.4
CCn1c(-c2nonc2N)nc2c(C#CC(C)(C)O)ncc(OCC3CCNCC3)c21	3.52	33.2	2.36	21.1	2.98	16.2	4.39	19.2	3.1	15.4
COc1cc(C=NNc2ncnc3c2cnn3Cc2ccccc2)ccc1O	1.44	-1.07	1.9	4.11	2.29	3	1.75	4.49	-1.02	-0.11
NS(=O)(=O)c1ccc(N/C=C2\C(=O)Nc3ccc4ncsc4c32)cc1	-1.47	10.5	0.46	5.66	5.1	12.2	15.3	50.9	1.92	13.5
COc1cccc(COc2cc(-n3cnc4ccccc43)sc2C(N)=O)c1	-5.2	-1.17	-0.37	0.51	0.54	-1.08	1.36	-0.28	0.45	-0.53
Nc1nonc1-c1nc2cnccc2n1C1CCCCC1	18.6	65.9	29.6	72	76.5	85.2	59.6	83	72.6	91.2
CCn1c(-c2nonc2N)nc2c(C#CC(C)(C)O)nc(O[C@@H](CN)c3ccccc3)cc21	29	72.8	20.8	66.2	8.67	51.3	15	61.3	13.1	58.4
NC(=O)c1sc(-n2cnc3cc(C(F)(F)F)ccc32)cc1OCc1ccccc1Br	-1.08	-4.81	0.07	0.13	0.28	-0.19	2.32	1.32	1.25	-0.49
NS(=O)(=O)c1ccc(-c2ccc3c(NC(=O)C4CC4)n[nH]c3c2)cc1	-0.42	-1.48	0.24	1.84	3.18	7.98	-0.31	4.18	0.95	2.84
Cc1cc(-c2ccco2)cc(C)c1/C=C/c1cncc(-c2nn[nH]n2)c1	-2.3	-3.4	0.22	-0.72	-0.62	-1.54	0.13	1.02	0.97	-0.33
Fc1ccc(-c2ncn(C3CCNCC3)c2-c2ccnc(Oc3ccccc3)n2)cc1	-3.2	-1.87	-0.1	-0.81	-1.31	-2.46	1.09	0.21	1.34	7.24
CCn1c(-c2nonc2N)nc2c(C#CCN)ncc(OCCCN)c21	6.68	13.4	6.58	23.4	12.1	51.5	12.9	52	7.3	44.7
COc1cccc(-n2ncc3c(N/N=C/c4ccncc4)ncnc32)c1	-0.11	3.78	0.53	0.77	3.86	4.1	2.47	4.26	2.67	7.24
COc1cc2c(cc1Nc1nc(Nc3ccsc3C(N)=O)c3cc[nH]c3n1)N(C(=O)CN(C)C)CCC2	-2.47	-0.12	-0.68	-0.44	2.59	-0.04	2.53	-0.18	1.15	0.53
